The values below come from ChEMBL document CHEMBL3988442, “University of Dundee, Small-Polar-MMV Screening Library” (2021).

Holding throughout (parameters): scale not given: direction of the effect not stated beside the values
For experiment [1], the target named is Protein translocase subunit SecA (Escherichia coli (strain K12)) (UniProt P10408). Briefly: Assay to Identify E. coli SecA ATPase Inhibitors. Conditions: 30 µM. It is filed as functional.
Experiment [2] has as its target T1, Ubiquitin-activating enzyme e1, putative (Leishmania donovani (strain BPK282A1)) (UniProt E9BSI1).
T1 sequence (whole entry): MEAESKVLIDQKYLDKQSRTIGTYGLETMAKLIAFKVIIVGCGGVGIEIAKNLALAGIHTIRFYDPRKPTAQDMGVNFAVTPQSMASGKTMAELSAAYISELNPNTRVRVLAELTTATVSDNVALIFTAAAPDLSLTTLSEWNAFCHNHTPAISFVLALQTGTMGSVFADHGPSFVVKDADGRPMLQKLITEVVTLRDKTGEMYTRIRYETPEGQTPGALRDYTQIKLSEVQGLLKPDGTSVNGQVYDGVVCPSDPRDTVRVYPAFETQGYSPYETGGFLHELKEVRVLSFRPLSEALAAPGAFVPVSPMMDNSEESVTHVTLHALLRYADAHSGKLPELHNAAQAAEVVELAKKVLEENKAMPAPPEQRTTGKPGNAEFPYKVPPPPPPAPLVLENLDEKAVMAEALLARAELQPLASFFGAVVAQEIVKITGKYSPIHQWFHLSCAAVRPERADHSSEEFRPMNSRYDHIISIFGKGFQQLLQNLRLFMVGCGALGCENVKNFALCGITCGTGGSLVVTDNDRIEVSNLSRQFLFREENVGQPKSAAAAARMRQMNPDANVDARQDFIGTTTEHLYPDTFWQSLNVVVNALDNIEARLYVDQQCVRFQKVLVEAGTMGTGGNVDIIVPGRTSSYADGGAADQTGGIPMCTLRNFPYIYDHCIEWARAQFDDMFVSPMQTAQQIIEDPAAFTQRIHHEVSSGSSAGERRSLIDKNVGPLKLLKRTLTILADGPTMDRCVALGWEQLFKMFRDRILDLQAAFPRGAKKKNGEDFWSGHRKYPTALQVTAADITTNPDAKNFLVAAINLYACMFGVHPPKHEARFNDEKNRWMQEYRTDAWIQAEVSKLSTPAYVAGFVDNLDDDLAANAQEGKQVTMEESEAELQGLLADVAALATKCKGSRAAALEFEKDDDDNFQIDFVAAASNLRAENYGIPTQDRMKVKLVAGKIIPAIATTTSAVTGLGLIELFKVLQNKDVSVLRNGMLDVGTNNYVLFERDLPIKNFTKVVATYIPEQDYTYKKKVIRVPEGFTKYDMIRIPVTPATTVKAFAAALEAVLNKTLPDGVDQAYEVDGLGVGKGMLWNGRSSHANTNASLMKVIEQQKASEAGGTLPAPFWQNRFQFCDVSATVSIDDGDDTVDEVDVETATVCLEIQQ
Briefly: Leishmania donovani Ubiquitin Activating Enzyme (LdE1). The settings on record: 30 µM. It is filed as functional.

Experiment [3] addresses T2, Aspartate--tRNA(Asp/Asn) ligase (Mycobacterium tuberculosis (strain ATCC 25618 / H37Rv)) (UniProt P9WFW3).
T2 sequence (whole entry): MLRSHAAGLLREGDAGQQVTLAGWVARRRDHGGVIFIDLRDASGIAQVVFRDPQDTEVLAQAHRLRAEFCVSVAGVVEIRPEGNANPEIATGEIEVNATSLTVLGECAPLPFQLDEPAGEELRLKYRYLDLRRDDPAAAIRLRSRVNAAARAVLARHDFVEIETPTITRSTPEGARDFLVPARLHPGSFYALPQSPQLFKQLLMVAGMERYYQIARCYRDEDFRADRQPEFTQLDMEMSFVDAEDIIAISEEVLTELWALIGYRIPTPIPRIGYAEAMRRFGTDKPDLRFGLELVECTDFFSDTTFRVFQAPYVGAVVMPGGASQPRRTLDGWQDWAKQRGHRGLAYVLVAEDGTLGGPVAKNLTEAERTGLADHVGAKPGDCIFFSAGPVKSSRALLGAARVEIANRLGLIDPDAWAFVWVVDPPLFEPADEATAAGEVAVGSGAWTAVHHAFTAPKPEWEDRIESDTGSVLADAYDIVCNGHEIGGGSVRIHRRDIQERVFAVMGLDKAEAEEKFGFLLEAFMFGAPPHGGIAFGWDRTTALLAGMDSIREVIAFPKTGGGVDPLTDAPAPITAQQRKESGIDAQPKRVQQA
The experiment can be described thus: Assay for Asp RNA synthetase-1 from Mycobacterium tuberculosis. It is filed as functional. The settings on record: 30 µM.

Experiment [4] has as its target AMP-activated protein kinase, AMPK (Homo sapiens) (UniProt P54646+O43741+P54619+Q9UGJ0+Q9Y478+Q13131+Q9UGI9). The experiment can be described thus: AMP-dependent Kinase enzyme assay. An in vitro enzyme assay that detects ADP turnover that is directly proportional to AMPK activity. This uses naive AMPK that is activated during the assay with MK-8722. The class given is functional. The settings on record: 30 µM.

Experiment [5] concerns the target Sialic acid-binding Ig-like lectin 9 (Homo sapiens) (UniProt Q9Y336). The experiment can be described thus: Hs-Siglec9 ALPHAscreen SOP 20170721. The settings on record: 10 µM. A general note: Bead proximity is the source of the signal in Alpha formats.
The next experiment concerns Trypanosoma cruzi. The experiment can be described thus: Trypanosoma cruzi phosphomannomutase and mannose-1-phosphate guanylyltransferase assay. Conditions: 10 µM. It is filed as functional.
The target of experiment [6] is T3, Arginase-2, mitochondrial (Homo sapiens) (UniProt P78540).
T3 sequence (whole entry): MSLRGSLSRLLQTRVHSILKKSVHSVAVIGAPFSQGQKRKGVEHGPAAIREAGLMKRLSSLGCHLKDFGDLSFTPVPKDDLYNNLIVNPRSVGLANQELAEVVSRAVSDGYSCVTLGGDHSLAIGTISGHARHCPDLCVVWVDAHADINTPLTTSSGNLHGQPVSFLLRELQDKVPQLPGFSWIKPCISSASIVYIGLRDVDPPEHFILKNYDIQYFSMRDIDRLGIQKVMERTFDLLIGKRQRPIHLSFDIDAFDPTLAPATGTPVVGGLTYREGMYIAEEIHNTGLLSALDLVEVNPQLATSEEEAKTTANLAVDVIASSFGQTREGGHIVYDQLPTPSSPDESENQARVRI
The experiment can be described thus: in vitro enzyme assay to detect the production of urea directly proportional to the activity of Arginase II. Also: in the data most compounds retested in dose-response had high values. Conditions: 33.3 µM. It is filed as functional.

The target in experiment [7] is T4, Proteasome subunit beta (Trypanosoma cruzi) (UniProt O96673).
T4 sequence (whole entry): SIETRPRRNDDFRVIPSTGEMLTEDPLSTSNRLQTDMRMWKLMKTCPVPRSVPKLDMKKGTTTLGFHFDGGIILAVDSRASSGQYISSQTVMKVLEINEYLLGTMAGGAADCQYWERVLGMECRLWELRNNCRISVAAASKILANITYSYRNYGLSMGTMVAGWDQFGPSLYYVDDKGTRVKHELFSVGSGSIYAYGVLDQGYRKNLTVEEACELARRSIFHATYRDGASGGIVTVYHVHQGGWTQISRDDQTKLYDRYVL
The experiment can be described thus: Trypanosoma cruzi proteasome chymotrypsin-like activity (TcProtChymo) assay. Also: in the data most compounds retested in dose-response had high values. Conditions: 9.37 µM. It is filed as functional.

For another experiment, the species on record is Homo sapiens. Briefly: To identify inhibition of the IFN signalling (Jak-Stat) pathway via expression of an eGFP reporter gene under the control of an IFN-stimulated response element (ISRE) containing MxA promoter. It is filed as functional. The settings on record: 30 µM. (In general: A reporter such as luciferase makes a cellular process visible.)

For experiment [8], the target named is Shiga toxin 2 (Escherichia coli O157:H7) (UniProt P09385+P09386). Briefly: E. coli 0.157:H7 Shiga Toxin SOP - stx2 screening assay. The class given is functional. Conditions: 30 µM.
In experiment [9] the target is T5, Tyrosyl-tRNA synthetase, putative (Trypanosoma cruzi (strain CL Brener)) (UniProt Q4DSP6).
T5 sequence (whole entry): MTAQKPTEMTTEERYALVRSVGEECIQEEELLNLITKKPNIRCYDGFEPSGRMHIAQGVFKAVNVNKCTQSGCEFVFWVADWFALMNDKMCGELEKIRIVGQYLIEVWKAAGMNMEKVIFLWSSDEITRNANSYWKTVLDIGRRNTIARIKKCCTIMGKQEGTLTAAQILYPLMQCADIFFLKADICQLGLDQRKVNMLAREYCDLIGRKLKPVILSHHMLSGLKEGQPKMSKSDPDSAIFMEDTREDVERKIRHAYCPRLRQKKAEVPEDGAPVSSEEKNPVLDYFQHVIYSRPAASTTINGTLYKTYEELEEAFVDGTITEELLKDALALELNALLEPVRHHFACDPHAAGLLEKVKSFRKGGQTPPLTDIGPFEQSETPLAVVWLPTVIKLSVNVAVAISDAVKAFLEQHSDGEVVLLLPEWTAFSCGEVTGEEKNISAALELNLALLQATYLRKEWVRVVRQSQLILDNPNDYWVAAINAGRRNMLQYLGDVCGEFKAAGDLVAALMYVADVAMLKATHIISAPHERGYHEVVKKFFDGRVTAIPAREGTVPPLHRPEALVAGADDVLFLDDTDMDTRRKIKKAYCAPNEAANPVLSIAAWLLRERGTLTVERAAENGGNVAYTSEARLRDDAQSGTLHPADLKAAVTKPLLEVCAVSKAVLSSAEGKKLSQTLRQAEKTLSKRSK
Briefly: Trypanosoma cruzi tyrosyl tRNA synthetase (TcYRS) _High Tyrosine SOP. Also: in the data most compounds retested in dose-response had high values. It is filed as functional. The settings on record: 30 µM.

Experiment [10] addresses T5, Tyrosyl-tRNA synthetase, putative (Trypanosoma cruzi (strain CL Brener)). Briefly: Trypanosoma cruzi tyrosyl tRNA synthetase (TcYRS) SOP. Conditions: 30 µM. The class given is functional.
Experiment [11] deals with Chromo domain-containing protein 1 (Saccharomyces cerevisiae (strain ATCC 204508 / S288c) (Baker's yeast)) (UniProt P32657). Briefly: ScCHD-1 Enzyme Inhibition Assay. Also: in the data most compounds retested in dose-response had high values. The class given is functional. The settings on record: 30 µM.

For some of these results: Measured potencies and affinities stand elsewhere.

Chain of Chromo domain-containing protein 1 (Saccharomyces cerevisiae (strain ATCC 204508 / S288c) (Baker's yeast)) (P32657 whole entry, the tested form may be a part): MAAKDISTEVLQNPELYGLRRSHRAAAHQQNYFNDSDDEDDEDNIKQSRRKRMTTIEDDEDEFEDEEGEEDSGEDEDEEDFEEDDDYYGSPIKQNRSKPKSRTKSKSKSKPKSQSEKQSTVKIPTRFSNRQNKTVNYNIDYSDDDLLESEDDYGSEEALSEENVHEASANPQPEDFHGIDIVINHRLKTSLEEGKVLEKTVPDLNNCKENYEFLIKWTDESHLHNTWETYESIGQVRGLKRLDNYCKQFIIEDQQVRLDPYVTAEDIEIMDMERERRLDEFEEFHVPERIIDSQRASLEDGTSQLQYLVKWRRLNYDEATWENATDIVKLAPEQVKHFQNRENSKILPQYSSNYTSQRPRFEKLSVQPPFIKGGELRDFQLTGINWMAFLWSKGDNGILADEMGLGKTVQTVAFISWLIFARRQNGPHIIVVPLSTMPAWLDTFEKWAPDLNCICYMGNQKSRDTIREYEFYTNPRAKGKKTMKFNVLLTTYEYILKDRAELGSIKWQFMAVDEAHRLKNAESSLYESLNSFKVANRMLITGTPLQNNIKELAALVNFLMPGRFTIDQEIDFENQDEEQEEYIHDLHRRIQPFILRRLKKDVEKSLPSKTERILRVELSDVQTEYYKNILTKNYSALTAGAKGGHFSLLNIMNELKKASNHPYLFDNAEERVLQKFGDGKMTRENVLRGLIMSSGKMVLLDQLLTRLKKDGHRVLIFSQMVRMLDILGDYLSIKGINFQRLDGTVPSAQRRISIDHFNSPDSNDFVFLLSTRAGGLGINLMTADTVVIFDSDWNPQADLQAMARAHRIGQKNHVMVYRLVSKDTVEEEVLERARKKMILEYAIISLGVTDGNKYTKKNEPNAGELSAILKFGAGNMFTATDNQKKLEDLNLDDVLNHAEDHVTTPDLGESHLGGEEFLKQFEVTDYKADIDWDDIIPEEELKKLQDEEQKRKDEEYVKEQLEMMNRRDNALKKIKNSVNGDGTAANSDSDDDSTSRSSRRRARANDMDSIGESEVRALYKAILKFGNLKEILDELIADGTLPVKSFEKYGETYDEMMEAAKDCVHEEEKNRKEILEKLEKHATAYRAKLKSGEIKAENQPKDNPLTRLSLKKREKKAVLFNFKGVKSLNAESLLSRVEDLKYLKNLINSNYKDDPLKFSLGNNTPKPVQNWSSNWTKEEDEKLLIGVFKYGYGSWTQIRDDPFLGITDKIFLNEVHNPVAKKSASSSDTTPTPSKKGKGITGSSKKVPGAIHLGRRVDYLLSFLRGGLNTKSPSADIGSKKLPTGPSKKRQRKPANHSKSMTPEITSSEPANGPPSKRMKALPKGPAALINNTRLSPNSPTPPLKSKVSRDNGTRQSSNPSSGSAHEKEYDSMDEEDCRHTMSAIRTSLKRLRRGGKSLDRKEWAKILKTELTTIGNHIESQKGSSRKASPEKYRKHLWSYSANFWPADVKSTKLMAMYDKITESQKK
Chain of Sialic acid-binding Ig-like lectin 9 (Homo sapiens) (Q9Y336 whole entry): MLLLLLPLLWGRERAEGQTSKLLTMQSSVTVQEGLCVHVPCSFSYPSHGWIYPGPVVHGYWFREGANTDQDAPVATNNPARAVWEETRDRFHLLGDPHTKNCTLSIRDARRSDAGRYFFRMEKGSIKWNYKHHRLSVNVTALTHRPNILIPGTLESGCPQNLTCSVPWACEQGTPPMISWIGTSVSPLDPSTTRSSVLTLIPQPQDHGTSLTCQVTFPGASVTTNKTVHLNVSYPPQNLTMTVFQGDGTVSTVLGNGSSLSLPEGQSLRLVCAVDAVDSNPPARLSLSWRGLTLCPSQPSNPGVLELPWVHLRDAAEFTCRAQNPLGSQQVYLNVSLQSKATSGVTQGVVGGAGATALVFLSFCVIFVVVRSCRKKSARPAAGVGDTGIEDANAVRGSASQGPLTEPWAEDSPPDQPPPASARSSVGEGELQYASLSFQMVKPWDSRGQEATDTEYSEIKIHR
Chain of Protein translocase subunit SecA (Escherichia coli (strain K12)) (P10408 whole entry): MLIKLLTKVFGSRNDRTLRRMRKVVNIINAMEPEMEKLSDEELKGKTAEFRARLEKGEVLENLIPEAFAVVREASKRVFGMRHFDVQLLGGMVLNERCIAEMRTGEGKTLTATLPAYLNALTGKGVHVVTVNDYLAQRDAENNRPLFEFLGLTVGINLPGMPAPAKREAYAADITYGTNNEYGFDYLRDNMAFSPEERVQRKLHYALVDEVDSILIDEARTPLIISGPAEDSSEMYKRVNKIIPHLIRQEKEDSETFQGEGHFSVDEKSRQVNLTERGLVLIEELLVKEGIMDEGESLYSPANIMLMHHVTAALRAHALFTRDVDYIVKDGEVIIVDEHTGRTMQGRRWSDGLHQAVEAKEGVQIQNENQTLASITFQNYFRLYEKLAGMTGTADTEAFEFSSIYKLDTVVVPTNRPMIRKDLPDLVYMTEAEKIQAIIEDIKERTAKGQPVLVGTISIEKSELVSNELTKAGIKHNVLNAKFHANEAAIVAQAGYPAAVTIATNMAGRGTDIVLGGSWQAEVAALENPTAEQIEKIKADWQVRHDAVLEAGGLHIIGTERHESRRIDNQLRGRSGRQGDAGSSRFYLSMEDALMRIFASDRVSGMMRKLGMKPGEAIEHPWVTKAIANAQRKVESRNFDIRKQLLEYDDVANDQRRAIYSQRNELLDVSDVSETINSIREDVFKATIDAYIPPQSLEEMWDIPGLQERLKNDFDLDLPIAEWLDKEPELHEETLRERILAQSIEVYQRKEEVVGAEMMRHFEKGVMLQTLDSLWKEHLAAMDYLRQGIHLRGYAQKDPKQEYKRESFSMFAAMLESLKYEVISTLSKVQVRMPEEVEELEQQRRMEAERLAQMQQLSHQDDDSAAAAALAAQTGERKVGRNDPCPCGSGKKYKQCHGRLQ

Take `O=C(NC[C@]12COC[C@H]1CN(Cc1cccnc1)C2)c1ccno1`: the Percent Effect in experiment [1] is 0.292%; in [2], 13.3%; in experiment [3] it was 0.956%; in [4] it was 8.36%; in experiment [5], -8.01%; in the experiment with Trypanosoma cruzi, -4.13%. The Percent Effect in [6] is -0.233%; in experiment [7], 2.73%; in the experiment filed under Homo sapiens, -4.47%; in [8], -10.4%; in experiment [9], 9.57%; in experiment [10], 19.2%. Moreover, the Percent Effect in experiment [11] is -7.79%.
Turning to `CCn1cc(CN2CCCN(C(=O)Cc3cccs3)CC2)cn1`, the Percent Effect in experiment [1] is -4.84%; in [2], 22.8%; in experiment [3] it was -2.8%; in [4] it was -10.6%; in [5], 3.48%; in the experiment on Trypanosoma cruzi, 6.52%. Further, the Percent Effect in experiment [6] is -0.76%; in experiment [7], 15.6%; in the experiment filed under Homo sapiens, -4.27%; in [8], -21.2%; in experiment [9], 10.3%; in experiment [10], 29.1%. The Percent Effect in experiment [11] was -8.38%.
As for `Cc1cccc(CN2C[C@@H]3CCCO[C@@H]3[C@H](NS(C)(=O)=O)C2)n1`, the Percent Effect was -4.89% in experiment [1]; 21.3% in experiment [2]; 4.75% in [3]; -6.76% in [4]; -3.19% in experiment [5]; 5.99% with Trypanosoma cruzi. Besides, the Percent Effect in [6] was -50.4%; in experiment [7], 11.1%; in the experiment filed under Homo sapiens it was -3.89%; in [8], -20.3%; in experiment [9], 7.29%; in [10] it was 25%. Besides, the Percent Effect in experiment [11] is -7.06%.
Consider `O=C1CC[C@@H]2[C@@H](CCN2Cc2ccncc2)N1c1ccccc1`, for which the Percent Effect is -3.22% in [1]; -8% in [2]; 0.204% in experiment [3]; -13.7% in experiment [4]; 8.87% in experiment [5]; -2.7% in the experiment with Trypanosoma cruzi. Further, the Percent Effect in experiment [6] is 0.896%; in experiment [7], 11.1%; in the experiment listed under Homo sapiens, -5.31%; in experiment [8], -8.6%; in [9] it was 5.21%; in experiment [10], 7.5%. The Percent Effect in experiment [11] is -2.91%.
Regarding `Cc1ncccc1OCC(=O)N1CCN[C@H]2CS(=O)(=O)C[C@H]21`, the Percent Effect was -6.4% in experiment [1]; 10.8% in experiment [2]; 7.97% in experiment [3]; -4.66% in [4]; 0.713% in experiment [5]; 0.489% with Trypanosoma cruzi. Moreover, the Percent Effect in [6] was 4.71%; in experiment [7], 14.2%; in the experiment listed under Homo sapiens, -4.73%; in experiment [8] it was 11.7%; in [9] it was 9.68%; in [10], 18.5%. In addition, in experiment [11], the Percent Effect was -1.55%.
Take `Cn1cc(N2CCC3(CCN(Cc4cccnc4)C3)C2=O)cn1` (stereo unspecified): the Percent Effect in [1] was 1.77%; in experiment [2], 5.41%; in [3], -4.84%; in experiment [4], 7.18%; in experiment [5] it was -13.3%; in the experiment with Trypanosoma cruzi, -4.79%. Further, the Percent Effect was 1.59% in experiment [6]; 25.1% in [7]; 2.62% in the experiment listed under Homo sapiens; -17% in experiment [8]; 0% in experiment [9]; 10.3% in experiment [10]. In addition, the Percent Effect in experiment [11] is -1.3%.
With `O=C(c1ccnnc1)N1C[C@@H]2OCCN(CCN3CCCC3)[C@@H]2C1`, the Percent Effect is 3.18% in experiment [1]; 0% in experiment [2]; 0.474% in [3]; -5.06% in [4]; 4.92% in experiment [5]; -2.64% in the experiment on Trypanosoma cruzi. Besides, the Percent Effect was -1.59% in experiment [6]; 12.7% in [7]; -3.96% in the experiment filed under Homo sapiens; -4.98% in [8]; 6.49% in experiment [9]; 2.56% in experiment [10]. Moreover, the Percent Effect in [11] was 6.02%.
